Reference: ChEMBL document CHEMBL2218924, “A broad activity screen in support of a chemogenomic map for kinase signalling research and drug discovery” (Biochem J, 2013)

How the values were obtained:
[1] = target: Tyrosine-protein kinase SYK (Homo sapiens) (UniProt P43405); conditions: at 10 µM
[2] = target: T1, Mitogen-activated protein kinase kinase kinase 7 (Homo sapiens) (UniProt O43318); conditions: at 1 µM
T1 sequence (whole entry): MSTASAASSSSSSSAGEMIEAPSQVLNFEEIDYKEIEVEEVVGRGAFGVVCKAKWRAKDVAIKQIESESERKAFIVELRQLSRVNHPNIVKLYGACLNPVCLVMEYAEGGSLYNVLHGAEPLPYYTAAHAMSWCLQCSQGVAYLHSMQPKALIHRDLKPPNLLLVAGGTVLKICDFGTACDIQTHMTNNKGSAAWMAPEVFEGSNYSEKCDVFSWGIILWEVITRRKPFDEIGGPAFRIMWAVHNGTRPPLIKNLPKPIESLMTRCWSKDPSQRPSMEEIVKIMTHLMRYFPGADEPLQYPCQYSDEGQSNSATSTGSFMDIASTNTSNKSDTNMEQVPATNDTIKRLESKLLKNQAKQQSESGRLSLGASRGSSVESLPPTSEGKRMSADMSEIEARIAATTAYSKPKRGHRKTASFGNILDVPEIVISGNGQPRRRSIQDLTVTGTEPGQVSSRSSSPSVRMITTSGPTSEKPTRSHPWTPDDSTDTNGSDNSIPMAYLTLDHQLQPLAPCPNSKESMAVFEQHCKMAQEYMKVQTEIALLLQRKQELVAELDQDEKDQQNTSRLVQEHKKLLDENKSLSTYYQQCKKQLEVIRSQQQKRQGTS

[3] = target: T1, Mitogen-activated protein kinase kinase kinase 7 (Homo sapiens); conditions: at 10 µM
[4] = target: T2, Serine/threonine-protein kinase TAO1 (Homo sapiens) (UniProt Q7L7X3); conditions: at 1 µM
T2 sequence (whole entry): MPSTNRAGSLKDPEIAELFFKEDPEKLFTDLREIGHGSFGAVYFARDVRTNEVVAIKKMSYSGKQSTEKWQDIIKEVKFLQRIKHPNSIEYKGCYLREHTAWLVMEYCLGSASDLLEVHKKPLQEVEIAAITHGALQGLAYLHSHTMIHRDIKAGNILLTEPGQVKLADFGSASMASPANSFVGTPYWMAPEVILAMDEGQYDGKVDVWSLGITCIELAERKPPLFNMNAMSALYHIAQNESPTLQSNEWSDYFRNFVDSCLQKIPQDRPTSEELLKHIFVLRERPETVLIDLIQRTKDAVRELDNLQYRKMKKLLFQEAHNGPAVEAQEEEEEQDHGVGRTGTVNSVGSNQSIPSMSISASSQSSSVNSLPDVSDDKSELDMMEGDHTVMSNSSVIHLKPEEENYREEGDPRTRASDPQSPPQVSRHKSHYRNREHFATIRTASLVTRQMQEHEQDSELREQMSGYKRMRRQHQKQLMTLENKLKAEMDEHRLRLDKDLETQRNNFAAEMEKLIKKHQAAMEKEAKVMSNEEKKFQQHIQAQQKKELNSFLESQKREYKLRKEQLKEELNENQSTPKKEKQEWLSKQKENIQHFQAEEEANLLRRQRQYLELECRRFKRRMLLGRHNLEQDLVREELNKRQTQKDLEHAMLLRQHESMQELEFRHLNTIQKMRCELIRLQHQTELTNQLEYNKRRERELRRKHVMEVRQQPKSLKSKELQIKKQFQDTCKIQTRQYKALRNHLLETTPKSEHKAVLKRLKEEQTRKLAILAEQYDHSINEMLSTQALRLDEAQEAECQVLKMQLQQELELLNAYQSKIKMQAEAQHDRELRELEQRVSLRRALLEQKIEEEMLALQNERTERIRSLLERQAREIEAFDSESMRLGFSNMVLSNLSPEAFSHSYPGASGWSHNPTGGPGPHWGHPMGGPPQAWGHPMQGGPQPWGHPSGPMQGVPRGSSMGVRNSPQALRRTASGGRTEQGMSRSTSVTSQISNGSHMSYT

[5] = target: T2, Serine/threonine-protein kinase TAO1 (Homo sapiens); conditions: at 10 µM
[6] = target: T3, Serine/threonine-protein kinase TAO2 (Homo sapiens) (UniProt Q9UL54); conditions: at 1 µM
T3 sequence (whole entry): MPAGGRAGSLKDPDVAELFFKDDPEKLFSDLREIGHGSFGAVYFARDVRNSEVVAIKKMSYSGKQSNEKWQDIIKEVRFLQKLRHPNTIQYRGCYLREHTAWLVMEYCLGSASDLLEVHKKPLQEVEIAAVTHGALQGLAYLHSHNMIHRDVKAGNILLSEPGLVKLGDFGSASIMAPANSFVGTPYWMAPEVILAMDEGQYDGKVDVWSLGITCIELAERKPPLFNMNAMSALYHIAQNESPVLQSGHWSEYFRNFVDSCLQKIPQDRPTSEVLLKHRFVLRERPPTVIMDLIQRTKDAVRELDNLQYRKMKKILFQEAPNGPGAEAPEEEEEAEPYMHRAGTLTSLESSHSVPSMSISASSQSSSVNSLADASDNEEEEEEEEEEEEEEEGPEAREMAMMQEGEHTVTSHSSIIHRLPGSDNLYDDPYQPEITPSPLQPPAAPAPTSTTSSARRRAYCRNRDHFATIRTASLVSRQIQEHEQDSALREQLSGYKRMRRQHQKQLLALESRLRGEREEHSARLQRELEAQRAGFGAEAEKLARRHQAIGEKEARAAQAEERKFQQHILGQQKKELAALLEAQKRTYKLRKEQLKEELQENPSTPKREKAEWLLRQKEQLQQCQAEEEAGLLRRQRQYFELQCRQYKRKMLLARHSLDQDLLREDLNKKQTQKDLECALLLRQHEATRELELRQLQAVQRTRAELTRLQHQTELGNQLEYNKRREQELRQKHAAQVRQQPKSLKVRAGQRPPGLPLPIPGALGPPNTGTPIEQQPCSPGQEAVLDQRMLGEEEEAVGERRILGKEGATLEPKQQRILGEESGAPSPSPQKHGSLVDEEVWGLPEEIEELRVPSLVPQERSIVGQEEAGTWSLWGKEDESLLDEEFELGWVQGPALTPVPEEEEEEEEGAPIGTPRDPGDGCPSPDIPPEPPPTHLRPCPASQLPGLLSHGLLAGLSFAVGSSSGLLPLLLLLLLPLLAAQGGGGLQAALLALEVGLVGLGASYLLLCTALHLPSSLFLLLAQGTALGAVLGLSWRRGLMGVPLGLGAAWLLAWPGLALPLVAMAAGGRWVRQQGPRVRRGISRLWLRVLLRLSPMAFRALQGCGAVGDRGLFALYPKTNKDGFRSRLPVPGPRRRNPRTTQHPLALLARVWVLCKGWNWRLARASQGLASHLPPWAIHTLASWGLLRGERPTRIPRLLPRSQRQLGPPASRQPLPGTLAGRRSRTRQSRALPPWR

[7] = target: T3, Serine/threonine-protein kinase TAO2 (Homo sapiens); conditions: at 10 µM
[8] = target: T4, Serine/threonine-protein kinase TAO3 (Homo sapiens) (UniProt Q9H2K8); conditions: at 1 µM
T4 sequence (whole entry): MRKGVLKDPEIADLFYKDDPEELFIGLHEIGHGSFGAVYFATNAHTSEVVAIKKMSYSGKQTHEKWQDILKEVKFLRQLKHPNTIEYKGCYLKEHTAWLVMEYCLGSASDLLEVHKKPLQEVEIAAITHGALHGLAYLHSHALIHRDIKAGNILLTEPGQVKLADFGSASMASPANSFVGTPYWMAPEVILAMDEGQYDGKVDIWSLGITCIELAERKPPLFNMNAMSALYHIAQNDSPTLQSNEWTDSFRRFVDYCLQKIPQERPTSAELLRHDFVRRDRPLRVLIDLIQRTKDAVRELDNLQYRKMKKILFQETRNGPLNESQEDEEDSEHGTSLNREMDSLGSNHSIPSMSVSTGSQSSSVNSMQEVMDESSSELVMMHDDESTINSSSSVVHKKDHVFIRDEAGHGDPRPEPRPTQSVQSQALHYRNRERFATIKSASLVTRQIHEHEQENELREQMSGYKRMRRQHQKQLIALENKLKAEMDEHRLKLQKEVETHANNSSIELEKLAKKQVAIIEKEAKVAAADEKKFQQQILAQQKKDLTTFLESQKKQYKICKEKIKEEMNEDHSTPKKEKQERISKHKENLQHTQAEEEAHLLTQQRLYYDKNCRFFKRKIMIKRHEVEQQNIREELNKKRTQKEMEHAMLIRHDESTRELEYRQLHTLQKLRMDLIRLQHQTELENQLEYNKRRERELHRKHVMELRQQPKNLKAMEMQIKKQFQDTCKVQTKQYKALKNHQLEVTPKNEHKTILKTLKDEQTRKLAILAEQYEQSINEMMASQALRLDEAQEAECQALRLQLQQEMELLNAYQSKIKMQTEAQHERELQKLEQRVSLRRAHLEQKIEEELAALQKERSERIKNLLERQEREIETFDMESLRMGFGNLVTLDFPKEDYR

[9] = target: T4, Serine/threonine-protein kinase TAO3 (Homo sapiens); conditions: at 10 µM
[10] = target: T5, Serine/threonine-protein kinase TBK1 (Homo sapiens) (UniProt Q9UHD2); conditions: at 1 µM
T5 sequence (whole entry): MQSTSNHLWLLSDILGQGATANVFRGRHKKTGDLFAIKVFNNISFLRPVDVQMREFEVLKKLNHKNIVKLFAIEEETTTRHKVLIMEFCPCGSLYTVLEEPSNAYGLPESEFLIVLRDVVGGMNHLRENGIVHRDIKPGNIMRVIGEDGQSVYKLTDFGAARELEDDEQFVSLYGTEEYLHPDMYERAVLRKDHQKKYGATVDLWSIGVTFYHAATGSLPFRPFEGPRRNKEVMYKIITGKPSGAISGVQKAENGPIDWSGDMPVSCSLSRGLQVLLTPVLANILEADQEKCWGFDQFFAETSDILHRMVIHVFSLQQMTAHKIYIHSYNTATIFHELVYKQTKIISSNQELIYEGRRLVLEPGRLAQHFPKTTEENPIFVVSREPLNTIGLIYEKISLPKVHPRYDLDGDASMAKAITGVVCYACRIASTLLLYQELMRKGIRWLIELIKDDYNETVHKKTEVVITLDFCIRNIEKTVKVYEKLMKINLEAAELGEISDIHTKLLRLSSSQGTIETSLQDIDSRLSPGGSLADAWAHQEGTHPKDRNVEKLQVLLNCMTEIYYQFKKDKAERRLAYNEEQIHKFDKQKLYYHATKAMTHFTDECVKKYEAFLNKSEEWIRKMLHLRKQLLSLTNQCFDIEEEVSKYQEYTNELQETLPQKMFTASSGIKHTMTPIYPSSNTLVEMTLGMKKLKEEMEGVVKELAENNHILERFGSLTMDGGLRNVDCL

**Q.** Which residual activity [1] does the source give for `O=C1NC(=O)/C(=C\c2ccc3nccnc3c2)S1` here?
**A.** 92%

**Q.** And the residual activity [2]?
**A.** 94%

**Q.** And the residual activity [3]?
**A.** 93%

**Q.** What about the residual activity [4] of the same compound?
**A.** 71%

**Q.** What about the residual activity [5] of the same compound?
**A.** 14%

**Q.** What about the residual activity [6] of the same compound?
**A.** 99%

**Q.** What about the residual activity [7] of the same compound?
**A.** 44%

**Q.** And the residual activity [8]?
**A.** 72%

**Q.** And the residual activity [9]?
**A.** 16%

**Q.** And the residual activity [10]?
**A.** 56%
